Targets with a hit are over-represented here; the source holds about 7,900 in all. About 0.6% of all pairs of compound and target were hits. A number with no mark means an inactive call.
What was measured:
Assay in all cases: log2 fold change, soluble protein after heating vs DMSO (PISA); higher = thermal stabilisation; K562 cells, 10 uM, 30 min; active = over 0.2 and 3.5 SD of the protein, either way, in both replicates (recomputed)
IRAK-1-4 Inhibitor I = compound: C1COCCN1CCN2C3=CC=CC=C3N=C2NC(=O)C4=CC(=CC=C4)[N+](=O)[O-] [IRAK-1-4 Inhibitor I]
How it was run: (§1)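 Thermal stability values are relative to control samples and come from duplicates. They are expressed as log2 fold changes. For measurement, K562 cells (2×10^6 cells/mL) received 10 μM compound for 30 min, and aliquots were heated for 3 min over 48°C-58°C, pooled, and extracted at 4°C in PBS with 0.5% NP-40. Soluble protein, the supernatant after 21,000xg for 90 min, was quantified by TMTpro 16plex LC-MS/MS with equalised channel sums.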

ibrutinib = compound: C=CC(=O)N1CCC[C@@H](n2nc(-c3ccc(Oc4ccccc4)cc3)c3c(N)ncnc32)C1 [ibrutinib]
How it was run: as §1

[1] = compound: CC(=O)c1cnc2ccc(-c3cc(Cl)c(O)c(Cl)c3)nc2c1N[C@H]1CC[C@H](CN(C)C)CC1
How it was run: as §1

ralimetinib = compound: CC(C)(C)Cn1c(N)nc2ccc(-c3[nH]c(C(C)(C)C)nc3-c3ccc(F)cc3)nc21 [ralimetinib]
How it was run: as §1

[2] = compound: CC(C)(O)CC(=O)NCCn1ccc2ncnc(Nc3ccc(Oc4cccc(C(F)(F)F)c4)c(Cl)c3)c21
How it was run: as §1

[3] = compound: CC(C)C1=C2N=C(C=C(N2N=C1)NCC3=CC=CC=C3)NCCCCCCN
How it was run: as §1

[4] = compound: CC(C)C[C@@H](C=O)NC(=O)[C@H](CC(C)C)NC(=O)[C@H](CC(C)C)NC(=O)OCc1ccccc1
How it was run: as §1

pinometostat = compound: CC(C)N(C[C@H]1O[C@@H](n2cnc3c(N)ncnc32)[C@H](O)[C@@H]1O)[C@H]1C[C@@H](CCc2nc3cc(C(C)(C)C)ccc3[nH]2)C1 [pinometostat]
How it was run: as §1

[5] = compound: CC1=C(C(CC(=O)N1)C2=CC=C(C=C2)C(F)(F)F)C(=O)NC3=C(C=C4C(=C3)C=NN4)F
How it was run: as §1

[6] = compound: CC1=C(C2=C(C=C1)C(=O)C3=CC=CC=C3N2CCCN)C
How it was run: as §1

[7] = compound: CC1=C(C=C(C=C1)NC(=O)C2=CC(=CC=C2)C(C)(C)C#N)NC3=CC4=C(C=C3)N=CN(C4=O)C
How it was run: as §1

[8] = compound: CC1=C(C=C(C=C1)NC(=O)C2=CC(=CC=C2)N(C)C)NC(=O)C3=CC=C(C=C3)O
How it was run: as §1

[9] = compound: CC1=CC=C(C=C1)SC2=C3C=C(SC3=CN=C2)C(=O)N
How it was run: as §1

[10] = compound: CC1=NC(=CC=C1)C2=C(N=C(N2)C(C)(C)C)C3=CC4=NC=CN=C4C=C3
How it was run: as §1

Nexturastat A = compound: CCCCN(Cc1ccc(C(=O)NO)cc1)C(=O)Nc1ccccc1 [Nexturastat A]
How it was run: as §1

vemurafenib = compound: CCCS(=O)(=O)Nc1ccc(F)c(C(=O)c2c[nH]c3ncc(-c4ccc(Cl)cc4)cc23)c1F [vemurafenib]
How it was run: as §1

[11] = compound: CCCS(=O)(=O)Nc1ccc(F)c(C(=O)c2c[nH]c3ncc(Cl)cc23)c1F
How it was run: as §1

[12] = compound: CCCc1cc(C)[nH]c(=O)c1CNC(=O)c1cc(-c2ccnc(N3CCN(C)CC3)c2)cc2c1cnn2C(C)C
How it was run: as §1

givinostat = compound: CCN(CC)Cc1ccc2cc(COC(=O)Nc3ccc(C(=O)NO)cc3)ccc2c1 [givinostat]
How it was run: as §1

barasertib = compound: CCN(CCCOc1ccc2c(Nc3cc(CC(=O)Nc4cccc(F)c4)[nH]n3)ncnc2c1)CCOP(=O)(O)O [barasertib]
How it was run: as §1

Sequence of UniProt Q9BTY2 (Q9BTY2 whole entry, looked up): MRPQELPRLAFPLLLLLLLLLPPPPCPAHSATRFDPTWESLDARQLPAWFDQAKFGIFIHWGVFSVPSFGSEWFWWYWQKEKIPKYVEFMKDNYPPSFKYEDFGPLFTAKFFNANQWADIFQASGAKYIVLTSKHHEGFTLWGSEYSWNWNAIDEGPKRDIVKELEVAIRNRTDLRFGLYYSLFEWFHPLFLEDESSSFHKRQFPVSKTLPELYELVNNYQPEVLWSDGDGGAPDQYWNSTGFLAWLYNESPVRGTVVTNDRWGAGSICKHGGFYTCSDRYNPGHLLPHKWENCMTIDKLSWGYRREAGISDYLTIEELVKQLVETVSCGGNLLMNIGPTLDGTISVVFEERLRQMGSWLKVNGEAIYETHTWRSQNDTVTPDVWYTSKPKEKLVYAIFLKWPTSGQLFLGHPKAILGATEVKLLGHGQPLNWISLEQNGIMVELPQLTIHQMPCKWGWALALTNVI
Sequence of UniProt Q9BUJ2 (Q9BUJ2 whole entry, looked up): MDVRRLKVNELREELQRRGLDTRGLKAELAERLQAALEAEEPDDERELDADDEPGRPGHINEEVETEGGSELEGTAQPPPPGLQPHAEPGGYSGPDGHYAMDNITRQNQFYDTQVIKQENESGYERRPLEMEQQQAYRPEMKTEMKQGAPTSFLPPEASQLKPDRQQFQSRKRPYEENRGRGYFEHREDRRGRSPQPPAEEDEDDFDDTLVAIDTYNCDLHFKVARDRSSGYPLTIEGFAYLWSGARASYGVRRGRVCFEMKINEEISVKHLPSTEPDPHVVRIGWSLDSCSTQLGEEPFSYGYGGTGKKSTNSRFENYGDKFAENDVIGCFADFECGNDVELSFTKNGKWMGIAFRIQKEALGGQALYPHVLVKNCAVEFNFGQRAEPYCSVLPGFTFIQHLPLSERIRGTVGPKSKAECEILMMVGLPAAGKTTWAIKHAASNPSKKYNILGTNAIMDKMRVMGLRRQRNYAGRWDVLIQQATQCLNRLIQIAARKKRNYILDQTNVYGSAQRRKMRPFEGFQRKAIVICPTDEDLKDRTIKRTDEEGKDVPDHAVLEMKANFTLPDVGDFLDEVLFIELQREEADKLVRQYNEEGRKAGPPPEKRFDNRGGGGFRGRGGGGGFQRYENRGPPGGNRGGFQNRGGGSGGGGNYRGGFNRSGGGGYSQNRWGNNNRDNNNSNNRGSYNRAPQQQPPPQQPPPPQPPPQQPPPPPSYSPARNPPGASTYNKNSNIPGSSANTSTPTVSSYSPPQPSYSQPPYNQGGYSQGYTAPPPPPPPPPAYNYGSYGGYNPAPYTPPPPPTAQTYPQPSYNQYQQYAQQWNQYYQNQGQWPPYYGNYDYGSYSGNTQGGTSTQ
Sequence of UniProt Q06546 (Q06546 whole entry, looked up): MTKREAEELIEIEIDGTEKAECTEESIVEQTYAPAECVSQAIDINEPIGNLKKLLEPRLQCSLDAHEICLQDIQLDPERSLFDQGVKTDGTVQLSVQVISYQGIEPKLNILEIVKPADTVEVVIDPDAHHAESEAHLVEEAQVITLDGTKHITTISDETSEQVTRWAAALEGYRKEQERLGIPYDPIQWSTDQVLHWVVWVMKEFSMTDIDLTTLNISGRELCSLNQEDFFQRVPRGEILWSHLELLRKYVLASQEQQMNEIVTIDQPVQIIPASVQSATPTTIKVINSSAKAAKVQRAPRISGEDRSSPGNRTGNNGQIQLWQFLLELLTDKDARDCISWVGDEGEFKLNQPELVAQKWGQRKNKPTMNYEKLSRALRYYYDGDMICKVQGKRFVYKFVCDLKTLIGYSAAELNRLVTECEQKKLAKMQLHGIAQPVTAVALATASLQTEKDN
Sequence of UniProt Q86UL3 (Q86UL3 whole entry, looked up): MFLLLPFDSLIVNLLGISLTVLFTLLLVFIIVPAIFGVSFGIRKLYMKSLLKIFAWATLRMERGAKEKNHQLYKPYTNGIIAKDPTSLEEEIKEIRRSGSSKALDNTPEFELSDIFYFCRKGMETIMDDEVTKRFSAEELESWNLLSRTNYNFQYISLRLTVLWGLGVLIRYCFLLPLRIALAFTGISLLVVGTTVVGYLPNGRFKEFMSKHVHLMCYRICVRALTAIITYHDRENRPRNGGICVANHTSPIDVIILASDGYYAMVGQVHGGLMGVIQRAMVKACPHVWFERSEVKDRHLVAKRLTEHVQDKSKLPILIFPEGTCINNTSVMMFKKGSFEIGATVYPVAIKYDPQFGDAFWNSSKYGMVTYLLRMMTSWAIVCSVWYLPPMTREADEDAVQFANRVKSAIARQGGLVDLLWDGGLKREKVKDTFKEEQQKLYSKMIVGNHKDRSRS
Sequence of UniProt Q14C86 (Q14C86 whole entry, looked up): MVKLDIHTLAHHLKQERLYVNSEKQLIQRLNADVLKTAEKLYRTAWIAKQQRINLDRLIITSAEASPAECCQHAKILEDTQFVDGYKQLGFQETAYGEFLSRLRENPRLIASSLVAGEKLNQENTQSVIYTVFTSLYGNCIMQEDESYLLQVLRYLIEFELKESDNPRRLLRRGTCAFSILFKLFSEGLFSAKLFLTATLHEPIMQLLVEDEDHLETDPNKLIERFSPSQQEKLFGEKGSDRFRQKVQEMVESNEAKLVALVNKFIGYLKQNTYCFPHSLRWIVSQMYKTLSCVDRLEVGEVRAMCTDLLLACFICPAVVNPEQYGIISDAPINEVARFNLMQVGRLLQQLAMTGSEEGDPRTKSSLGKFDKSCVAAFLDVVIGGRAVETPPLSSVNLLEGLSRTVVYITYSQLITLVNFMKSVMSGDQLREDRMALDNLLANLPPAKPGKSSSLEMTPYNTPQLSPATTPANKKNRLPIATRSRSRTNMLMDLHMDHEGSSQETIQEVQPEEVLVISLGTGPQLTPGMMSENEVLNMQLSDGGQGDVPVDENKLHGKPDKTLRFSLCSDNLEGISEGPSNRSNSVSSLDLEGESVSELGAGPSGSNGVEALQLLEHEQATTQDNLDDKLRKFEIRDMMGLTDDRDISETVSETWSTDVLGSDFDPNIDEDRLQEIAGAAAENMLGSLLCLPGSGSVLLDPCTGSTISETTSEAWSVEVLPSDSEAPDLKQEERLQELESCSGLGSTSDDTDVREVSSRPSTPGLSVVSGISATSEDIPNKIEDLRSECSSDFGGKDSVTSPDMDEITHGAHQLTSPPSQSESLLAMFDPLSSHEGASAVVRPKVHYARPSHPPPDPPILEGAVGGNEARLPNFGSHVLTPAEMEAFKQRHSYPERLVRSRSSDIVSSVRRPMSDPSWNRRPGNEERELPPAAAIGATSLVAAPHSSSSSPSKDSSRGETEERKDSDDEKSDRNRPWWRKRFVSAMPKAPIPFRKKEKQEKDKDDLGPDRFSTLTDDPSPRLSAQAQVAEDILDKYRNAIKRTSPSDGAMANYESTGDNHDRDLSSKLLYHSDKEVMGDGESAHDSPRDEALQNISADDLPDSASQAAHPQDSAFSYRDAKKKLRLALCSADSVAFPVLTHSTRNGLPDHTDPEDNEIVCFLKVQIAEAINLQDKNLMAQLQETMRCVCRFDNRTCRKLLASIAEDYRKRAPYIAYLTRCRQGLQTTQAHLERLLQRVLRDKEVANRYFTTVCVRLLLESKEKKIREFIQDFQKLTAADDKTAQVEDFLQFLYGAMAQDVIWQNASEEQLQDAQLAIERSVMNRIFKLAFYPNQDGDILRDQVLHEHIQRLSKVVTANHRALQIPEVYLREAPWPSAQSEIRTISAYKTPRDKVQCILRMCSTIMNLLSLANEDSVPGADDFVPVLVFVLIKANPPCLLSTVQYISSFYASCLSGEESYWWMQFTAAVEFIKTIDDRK
Sequence of UniProt P78417 (P78417 whole entry, looked up): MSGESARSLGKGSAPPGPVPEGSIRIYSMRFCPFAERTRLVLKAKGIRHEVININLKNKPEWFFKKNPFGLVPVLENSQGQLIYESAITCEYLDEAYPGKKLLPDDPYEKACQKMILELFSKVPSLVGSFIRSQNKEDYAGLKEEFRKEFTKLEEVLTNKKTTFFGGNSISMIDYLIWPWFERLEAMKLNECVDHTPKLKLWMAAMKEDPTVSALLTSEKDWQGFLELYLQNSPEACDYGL
Sequence of UniProt O00291 (O00291 whole entry, looked up): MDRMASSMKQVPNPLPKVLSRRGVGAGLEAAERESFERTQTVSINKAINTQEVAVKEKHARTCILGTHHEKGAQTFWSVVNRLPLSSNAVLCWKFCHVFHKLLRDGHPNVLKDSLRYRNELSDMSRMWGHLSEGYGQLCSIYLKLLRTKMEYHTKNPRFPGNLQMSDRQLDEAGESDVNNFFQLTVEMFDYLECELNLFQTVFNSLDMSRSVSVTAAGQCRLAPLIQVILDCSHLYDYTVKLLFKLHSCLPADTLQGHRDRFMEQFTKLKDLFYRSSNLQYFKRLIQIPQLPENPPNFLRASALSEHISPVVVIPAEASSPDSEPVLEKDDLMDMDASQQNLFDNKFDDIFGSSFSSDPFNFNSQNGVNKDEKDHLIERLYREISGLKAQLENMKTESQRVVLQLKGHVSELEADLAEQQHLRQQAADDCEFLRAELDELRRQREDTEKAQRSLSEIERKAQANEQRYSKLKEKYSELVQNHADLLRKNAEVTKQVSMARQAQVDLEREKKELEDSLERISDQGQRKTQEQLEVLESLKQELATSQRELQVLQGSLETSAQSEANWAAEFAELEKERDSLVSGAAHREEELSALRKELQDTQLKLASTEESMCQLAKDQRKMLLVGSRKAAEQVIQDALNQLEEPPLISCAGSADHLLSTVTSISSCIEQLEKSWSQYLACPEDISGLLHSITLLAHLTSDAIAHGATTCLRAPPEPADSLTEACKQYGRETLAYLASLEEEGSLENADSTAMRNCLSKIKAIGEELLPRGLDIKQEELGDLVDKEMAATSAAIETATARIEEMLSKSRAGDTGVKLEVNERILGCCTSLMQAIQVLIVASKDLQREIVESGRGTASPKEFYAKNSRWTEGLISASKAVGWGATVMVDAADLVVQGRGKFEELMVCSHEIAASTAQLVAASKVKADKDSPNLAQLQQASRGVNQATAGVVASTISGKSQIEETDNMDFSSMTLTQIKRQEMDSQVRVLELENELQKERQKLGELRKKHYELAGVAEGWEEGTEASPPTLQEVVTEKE

Row | Target | log2 fold change (IRAK-1-4 Inhibitor I) | log2 fold change (ibrutinib) | log2 fold change [1] | log2 fold change (ralimetinib) | log2 fold change [2] | log2 fold change [3] | log2 fold change [4] | log2 fold change (pinometostat) | log2 fold change [5] | log2 fold change [6] | log2 fold change [7] | log2 fold change [8] | log2 fold change [9] | log2 fold change [10] | log2 fold change (Nexturastat A) | log2 fold change (vemurafenib) | log2 fold change [11] | log2 fold change [12] | log2 fold change (givinostat) | log2 fold change (barasertib)
1 | HIST2H3A (UniProt Q71DI3) | -0.269 | 0.081 | -0.012 | 0.292 | -0.021 | -0.225 | 0.18 | 0.29 | 0.002 | 0.727 | -0.1 | -0.004 | -0.119 | -0.056 | 0.921 (active) | -0.203 | 0.592 | 0.037 | 0.321 | -0.148
2 | ICAM1 (UniProt P05362) | 0.056 | 0.042 | -0.039 | -0.02 | 0.002 | 0.157 | -0.001 | -0.009 | -0.028 | 0.045 | -0.055 | 0.016 | 0.033 | -0.016 | 0.02 | 0.018 | -0.034 | 0.001 | -0.014 | -0.021
3 | HMOX2 (UniProt P30519) | -0.061 | -0.035 | -0.092 | 0.081 | 0.031 | 0.08 | 0.028 | 0 | -0.016 | 0.012 | 0 | -0.06 | 0.036 | -0.019 | -0.023 | 0.034 | 0.012 | 0.097 | 0.015 | 0.042
4 | FUCA2 (UniProt Q9BTY2) | -0.078 | 0.043 | -0.056 | 0.019 | 0.026 | -0.09 | -0.004 | 0.036 | -0.036 | -0.12 | 0.015 | 0 | 0.016 | -0.02 | -0.025 | 0.005 | -0.053 | -0.025 | -0.028 | -0.01
5 | GCSH (UniProt P23434) | 0.027 | -0.002 | 0.011 | -0.026 | -0.031 | -0.025 | -0.049 | -0.021 | 0.029 | 0.03 | -0.024 | 0.047 | 0.279 | 0.006 | -0.06 | 0.079 | -0.021 | -0.139 | 0 | -0.095
6 | HMGCR isoform 3 (UniProt P04035) | 0.037 | -0.001 | 0.022 | -0.005 | -0.023 | 0.029 | 0.383 (active) | 0.014 | 0.011 | -0.044 | 0.131 | -0.046 | 0.061 | -0.115 | 0.074 | -0.002 | -0.04 | -0.043 | 0.034 | 0.027
7 | GSTO1 (UniProt P78417) | 0.073 | -0.029 | 0.006 | 0.021 | -0.029 | 0.066 | -0.045 | -0.047 | 0.021 | 0.021 | -0.031 | 0.002 | 0.03 | 0.03 | -0.121 | 0.02 | 0.017 | 0.15 | -0.043 | 0.016
8 | FOXK1 (UniProt P85037) | 0.046 | 0.121 | -1.03 (active) | -0.027 | 0.015 | 0.111 | 0.052 | -0.002 | -0.05 | 0.154 | 0.323 | -0.01 | -0.362 | -0.063 | -0.091 | 0.097 | 0.182 | -0.129 | -0.025 | -0.221
9 | HIP1 (UniProt O00291) | -0.002 | 0.083 | -0.07 | -0.003 | -0.035 | -0.056 | 0.079 | 0.045 | 0.074 | 0.038 | -0.086 | -0.004 | -0.028 | 0.002 | 0.286 (active) | -0.003 | 0.056 | 0.233 | 0.043 | 0.01
10 | H2AZ1 (UniProt P0C0S5) | -0.115 | 0.087 | -0.125 | 0.247 | 0.031 | -0.022 | 0.244 | 0.268 | 0.022 | 1.74 (active) | -0.051 | 0 | -0.174 | -0.01 | 0.75 (active) | -0.209 | 0.233 | 0.074 | 0.454 | -0.083
11 | GPAT4 (UniProt Q86UL3) | -0.144 | -0.081 | 0.044 | -0.058 | -0.09 | 0.145 | 0.007 | -0.029 | -0.015 | 0.047 | 0.05 | -0.004 | 0.014 | -0.004 | -0.004 | 0.036 | 0.027 | 0.019 | -0.024 | 0.027
12 | GSK3B isoform 2 (UniProt P49841) | 0.017 | 0.019 | 0.144 | -0.005 | -0.07 | 0.004 | -0.031 | -0.022 | -0.008 | -0.017 | 0.015 | -0.022 | 0.044 | 0.034 | 0.003 | -0.008 | -0.018 | -0.066 | -0.07 | -0.017
13 | GAPVD1 isoform 6 (UniProt Q14C86) | -0.044 | -0.087 | 0.005 | 0.056 | -0.111 | -0.278 (active) | 0.037 | 0.094 | 0.003 | -0.003 | 0.004 | -0.041 | 0.046 | 0.019 | 0.025 | 0.007 | 0.13 | 0.047 | 0.047 | 0.034
14 | HNRNPUL1 (UniProt Q9BUJ2) | -0.055 | 0 | -0.072 | 0.005 | 0.027 | 0.007 | 0.035 | 0.01 | 0.014 | -0.096 | -0.063 | -0.058 | -0.013 | 0.03 | 0.024 | 0.032 | -0.033 | 0.024 | 0.046 | 0.04
15 | HTATIP2 isoform 3 (UniProt Q9BUP3) | 0.007 | 0.003 | -0.034 | 0.077 | 0.651 (active) | -0.182 | -0.021 | 0.006 | -0.017 | 0.025 | 0.065 | -0.093 | 0.011 | -0.007 | -0.14 | 0.057 | 0.039 | 0.059 | 0.012 | 0.041
16 | GABPA (UniProt Q06546) | -0.004 | -0.014 | -0.054 | 0.001 | -0.107 | -0.243 | -0.013 | -0.007 | -0.043 | -0.175 | -0.007 | -0.011 | 0.064 | 0.039 | 0.008 | 0.062 | 0.09 | -0.004 | 0.17 | 0.022

Reference: the supplement of paper PMC10849652
